Measured values from PubChem BioAssay (Tox21).
Inconclusive results are not listed. Values without a mark were called inactive. Activity calls are given as the source filed them. Calls come from the whole dose curve.

The molecules below were run against Acetylcholinesterase (Homo sapiens) (UniProt P22303) (assay: Acetylcholinesterase (AChE) small molecule antagonists: fluorescence cell-based qHTS assay (AID 1347398; note: nearly all actives have a fitted effect of over 50% in size)). Details: SH-SY5Y cells; Potency: AChE activity; outcome: AChE activity; series mostly up to 115 µM; activity change, negative = inhibition: at the top concentration.
Chain of Acetylcholinesterase (Homo sapiens) (P22303 whole entry, looked up): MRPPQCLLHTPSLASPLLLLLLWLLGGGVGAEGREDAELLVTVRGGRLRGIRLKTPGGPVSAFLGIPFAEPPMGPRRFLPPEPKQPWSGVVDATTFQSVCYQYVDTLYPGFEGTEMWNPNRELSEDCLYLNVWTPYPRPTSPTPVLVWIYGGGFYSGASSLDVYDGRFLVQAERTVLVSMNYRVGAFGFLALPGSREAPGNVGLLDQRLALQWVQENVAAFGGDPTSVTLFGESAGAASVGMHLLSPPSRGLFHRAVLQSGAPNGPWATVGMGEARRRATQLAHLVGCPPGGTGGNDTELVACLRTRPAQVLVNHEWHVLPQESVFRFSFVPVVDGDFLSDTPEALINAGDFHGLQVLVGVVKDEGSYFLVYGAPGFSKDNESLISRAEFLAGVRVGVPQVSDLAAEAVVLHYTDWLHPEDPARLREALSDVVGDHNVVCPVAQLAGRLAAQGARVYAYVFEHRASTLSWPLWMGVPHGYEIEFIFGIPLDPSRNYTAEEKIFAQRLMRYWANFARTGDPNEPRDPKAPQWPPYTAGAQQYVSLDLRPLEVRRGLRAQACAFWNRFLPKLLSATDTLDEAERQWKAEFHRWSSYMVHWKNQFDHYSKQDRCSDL
In short: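 Cellular AChE inhibition: SH-SY5Y cells treated with test chemical for 30 min at 37 C, then acetylthiocholine hydrolysis followed over 40 min at room temperature via thiocholine-reactive Thiolite Green fluorescence (490/520 nm).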
% is set by controls: 0 for no effect and ±100 for the full control effect.

SMILES	activity change, negative = inhibition	Potency
CCCCC(=O)N(C)C	4.21%	–
C=C(C)[C@@H]1CC=C(C)C(=O)C1	-11.1%	–
Oc1c(I)cc(Cl)c2cccnc12	–	inactive
CCOC(=O)CC(=O)OCC	–	inactive
Sc1nc(S)nc(S)n1	6.97% [at 53.7 µM]	–
CC(c1cc2ccccc2s1)N(O)C(N)=O (centres undefined)	–	inactive
Cc1cc(C)c(S(=O)(=O)O)cc1N=Nc1cc(S(=O)(=O)O)c2ccccc2c1O	-26.9%	–
O=C(O)[C@H](O)[C@@H](O)[C@H](O[C@@H]1O[C@H](CO)[C@H](O)[C@H](O)[C@H]1O)[C@H](O)CO	10.2% [at 53.7 µM]	–
CCCCCC1CCC(=O)O1 (centres undefined)	-0.254%	–
Nc1c(Cl)cc(Cl)cc1[N+](=O)[O-]	1.73%	–
CCCCC(CC)CN1CN(CC(CC)CCCC)CC(C)(N)C1 (centres undefined)	-14.7% [at 53.7 µM]	–
COc1cc(C(=S)N2CCOCC2)ccc1O	8.14% [at 53.7 µM]	–
O=C1O[C@H](CO)[C@@H](O)[C@H](O)[C@H]1O	–	inactive
C=C[Si](C)(C)Cl	-9.61% [at 10.5 µM]	–
CCc1ccccc1O	–	inactive
C#C[C@]1(O)CC[C@H]2[C@@H]3CCC4=Cc5oncc5C[C@]4(C)[C@H]3CC[C@@]21C	–	inactive
COC(=O)c1cccc(C(=O)OC)c1	–	inactive
CC1COC(=O)O1 (centres undefined)	–	inactive
CC(=O)C1=C(C)[C@@H]2C[C@@]3(C1)[C@H](C)CC[C@H]3C2(C)C	–	inactive
O=C(O)c1ccc(O)cc1	–	inactive
Fc1ccc(C(c2ccc(F)cc2)N2CCNCC2)cc1	3.1% [at 53.7 µM]	–
CCCCCCCCCCOS(=O)(=O)O	-0.963%	–
CC(C)c1ccc(C(C)C)cc1	–	inactive
CCCCCCCCCCCc1ccccc1	-6.07%	–
